Assay [1] in a line: growth inhibition of DIPG glioma cells, dose response, cell-based, SU-DIPG-XIII, MIPE5.0, CellTiter-Glo, qHTS (AID 1347064; cut-off not given, nearly all actives have AC50 up to about 23 µM;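 on AC50: cells exposed to compound for 48 hours before the viability read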). To be noted: SU-DIPG-XIII viability, CellTiter-Glo ATP luminescence. For orientation: In ATP-based viability assays light output follows the ATP content of the culture.
A short description of assay [2]: JHH-DIPG-1 glioma cell viability, MIPE5.0 library, CellTiter-Glo luminescence, qHTS (AID 1347067; cut-off not given, nearly all actives have AC50 up to about 26 µM;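 further: cells exposed to compound for 48 hours before readout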). As to conditions: JHH-DIPG-1 glioma viability, CellTiter-Glo ATP luminescence.
A short description of assay [3]: circadian clock period modulators, cell-based, LOPAC library, luminescence reporter (AID 2774; call rule not given here;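 further: values are relative to mean of DMSO wells on each plate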). To be noted: circadian reporter cells, at 7 µM, actives lie on both sides.
A short description of assay [4]: hESC survival regulators, cell-based (AID 493140; call rule not given here;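 further: cells exposed to compounds for four days before counting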). To be noted: human embryonic stem cell survival screen; stronger effect = higher value.
For assay [5], the system named is Hepatitis C virus NS3 helicase. The assay can be described thus: HCV NS3 helicase inhibitors, primary screen, biochemical, fluorescence polarization, LOPAC1280 library (AID 687035; in the data active means inhibition above about 37%). As to conditions: Purified HCV NS3 helicase, Cy5-dT15 ssDNA binding fluorescence polarization; stronger effect = higher value; concentration not given here. In general terms: In fluorescence polarisation assays a small probe gives low polarisation when free and higher when bound to something large.

Assay [6] can be described thus: Cy5 fluorescence quenching or enhancement artefacts, artefact control for HCV NS3 helicase inhibitor project, biochemical, LOPAC1280 (AID 687037; call rule not given here). As to conditions: Cy5-DNA-NS3h complex fluorescence interference counterscreen.
Assay [7] can be described thus: phospholipid biosynthesis inhibitors in animal cells, primary screen, cell-based, LOPAC library, screen 4 (AID 1347384; call rule not given here). As to conditions: phospholipid biosynthesis inhibition screen, at 10 µM.
A short description of assay [8]: growth inhibition of DIPG glioma cells, dose response, cell-based, SU-DIPG-IV, MIPE4.0, CellTiter-Glo, qHTS (AID 1347063).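 Further: compound exposure lasted 48 hours before the viability readout.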 As to conditions: SU-DIPG-IV viability, CellTiter-Glo ATP luminescence.
In assay [9] the target is NAD(+) hydrolase SARM1 (Homo sapiens) (UniProt Q6SZW1). The assay can be described thus: SARM1 TIR NADase inhibitors, cell lysate, NAD-Glo luminescence (AID 1508614;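 active means compound whose remaining NAD level is above about 45 nM, limit read from the data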). To be noted: SAM-TIR HEK293T lysate NADase, at 1 µM, stronger effect = higher value.
Chain of NAD(+) hydrolase SARM1 (Homo sapiens) (Q6SZW1 whole entry, looked up): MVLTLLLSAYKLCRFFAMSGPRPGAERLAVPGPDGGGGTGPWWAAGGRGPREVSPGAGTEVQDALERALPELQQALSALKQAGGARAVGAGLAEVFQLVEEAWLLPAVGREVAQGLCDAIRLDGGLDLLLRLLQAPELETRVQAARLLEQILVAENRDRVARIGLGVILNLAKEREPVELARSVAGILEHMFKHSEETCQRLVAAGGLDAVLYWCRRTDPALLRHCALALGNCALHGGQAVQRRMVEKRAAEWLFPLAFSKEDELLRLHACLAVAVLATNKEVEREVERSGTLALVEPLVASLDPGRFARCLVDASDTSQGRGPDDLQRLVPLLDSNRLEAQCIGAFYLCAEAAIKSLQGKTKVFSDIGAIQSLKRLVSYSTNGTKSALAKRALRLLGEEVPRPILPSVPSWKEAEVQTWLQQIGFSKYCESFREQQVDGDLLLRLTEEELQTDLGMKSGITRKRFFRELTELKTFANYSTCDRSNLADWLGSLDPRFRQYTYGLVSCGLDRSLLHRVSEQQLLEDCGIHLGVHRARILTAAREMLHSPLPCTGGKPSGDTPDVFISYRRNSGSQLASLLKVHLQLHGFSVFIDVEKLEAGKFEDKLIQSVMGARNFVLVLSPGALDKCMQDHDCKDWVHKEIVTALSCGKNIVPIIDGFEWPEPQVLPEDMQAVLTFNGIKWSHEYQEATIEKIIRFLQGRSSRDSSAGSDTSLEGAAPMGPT
Assay [10] can be described thus: modifiers of HSF1 nuclear foci, imaging, Selleck Cancer Library (AID 1347162; in the data active means plate-normalised HSF1 focus index below about 0.46). To be noted: human cells, at 10 µM; SSMD: measured here: HSF1 foci SSMD mean; cell count: measured here: cell number; plate-normalised HSF1 focus index: stronger effect = lower value.

As usually defined, the inhibition is the relative decrease from the control value, in per cent. One may read the AC50 as the midpoint of the concentration-response curve, whichever way the signal moves.

Inconclusive results are not listed. Activity calls are given as the source filed them. Unless noted, cut-off not given; nearly all actives show AC50 up to about 30 µM.

Regarding `COC(=O)[C@@H]1CC2=CC(=O)CC[C@]2(C)[C@@]23O[C@@H]2C[C@@]2(C)[C@@H](CC[C@@]24CCC(=O)O4)[C@H]13`, the molecule was called inactive in assay [1] and in assay [2].
For `CN(C)C/C=C(/c1ccc(Br)cc1)c1cccnc1`, the period change in assay [3] was -0.15 h (inactive). Further, the survival in assay [4] was 24.8 (inactive). Besides, the inhibition in [5] is 1% (inactive). For the same molecule, the fluorescence ratio (interference) in assay [6] was 1 (inactive). In addition, the outcome in [7] was inactive.
On to `OC(CN1CCC(Cc2ccc(F)cc2)CC1)c1ccc(Cl)cc1` (stereo unspecified), for which the inhibition in assay [5] was -3% (inactive). Besides, the fluorescence ratio (interference) in [6] is 1 (inactive). Moreover, the call in assay [8] and in assay [7] was inactive.
In the case of `O=C(NOCC1CC1)c1ccc(F)c(F)c1Nc1ccc(I)cc1Cl`, the AC50 in [8] was 20.9 µM (active); in [1], 3.32 µM (active); in assay [2], 1.86 µM (active).
In the case of `CC(=O)[C@H]1CC[C@H]2[C@@H]3CC=C4C[C@@H](O)CC[C@]4(C)[C@H]3CC[C@]12C`, the survival in [4] is 9.33 (inactive). Further, the molecule was classed as inactive in assay [8], in assay [1] and in assay [2]. Moreover, in [9], the remaining NAD was 10 nM (inactive).
For the molecule `CCOC(=O)[C@H](CCc1ccccc1)N[C@H]1CS[C@H](c2cccs2)CN(CC(=O)O)C1=O`, the AC50 in assay [8] was 1.87 µM (active). In addition, the molecule was classed as inactive in assay [1] and in assay [2].
Turning to `CC(C)OC(=O)C(C(=O)OC(C)C)=C1SC=CS1`, in assay [8], the call was inactive.
For the molecule `COC(=O)C1=C(C)NC(C)=C(C(=O)OCCCN2CCC(c3ccccc3)(c3ccccc3)CC2)C1c1cccc([N+](=O)[O-])c1` (stereo unspecified), the outcome in assay [8] was inactive. For the same molecule, in [1], the AC50 was 13.2 µM (active).
With `Nc1ccn(C[C@@H](CO)OCP(=O)(O)O)c(=O)n1`, the molecule was classed as inactive in assay [8], in [1] and in [2].
In the case of `O=C(O)C(=O)Nc1cccc(-c2nn[nH]n2)c1`, the result in assay [8] and in assay [2] was inactive.
On to `CNC(=O)c1cc(Oc2ccc(NC(=O)Nc3ccc(Cl)c(C(F)(F)F)c3)cc2)ccn1`, for which the concentration at half-maximal activity (AC50) in assay [8] was 20.9 µM (active). The half-maximal activity concentration (AC50) in assay [2] is 4.17 µM (active). In addition, in assay [10], the SSMD worked out at 0.678, the cell count stood at 6960 and the plate-normalised HSF1 focus index is 1.05 (inactive).
For `O=c1[nH]c(=O)n([C@H]2C[C@H](O)[C@@H](CO)O2)cc1I`, the molecule was called inactive in assay [8]. Also, the remaining NAD in assay [9] is 10 nM (inactive).
`CC1(COc2ccc(CC3SC(=O)NC3=O)cc2)CCCCC1` (stereo unspecified): in assay [4], the survival is 117 (inactive).
Regarding `NS(=O)(=O)c1cc(Cl)c(Cl)c(S(N)(=O)=O)c1`, the survival in assay [4] was 2 (inactive). The result in assay [8] and in assay [2] was inactive.
Regarding `CCN[C@H]1C[C@H](C)S(=O)(=O)c2sc(S(N)(=O)=O)cc21`, in assay [4], the survival was 14.7 (inactive). In addition, the outcome in assay [8], in assay [1] and in assay [2] was inactive. The molecule further showed an SSMD in assay [10] of 2.68. This molecule came in with a cell count in assay [10] of 6990. The plate-normalised HSF1 focus index in assay [10] was 1.14 (inactive).
As to `Clc1ccc(Nc2nnc(Cc3ccncc3)c3ccccc23)cc1`, the result in assay [1] was inactive. For the same molecule, in assay [2], the AC50 was 18.6 µM (active). In addition, in assay [10], the SSMD came out at 2.9, the cell count is 7070 and the plate-normalised HSF1 focus index is 1.15 (inactive).
In the case of `C[C@@H](NCCCc1cccc(C(F)(F)F)c1)c1cccc2ccccc12`, the call in [8] was inactive. The values for the AC50 in assay [1] and in assay [2] were 18.6 µM (active) and 16.6 µM (active), respectively.

Values taken from PubChem BioAssay.
